Screens (PubChem)
Tau fibril ThT – blocks human tau fibril formation measured by thioflavin T | AID 1460 | Potency, µM (series often up to 57.4 µM), for inactives: top-dose activity, negative = inhibition, usual class: inhibitors | 270,000 compounds, 2.1% hits | P10636 | recombinant tau K18 P301L, heparin-induced fibrillization, ThT fluorescence; active = well fitted curve in the direction sought with a large enough effect; inconclusive = small, poorly fitted or top-dose-only effect, or another doubt; inactive = no such curve, though single readings can be large; an effect the other way counts as inactive or inconclusive; note: nearly all actives have a fitted effect of over 55% in size
Target sequence (P10636 561-689 P618L limits assumed): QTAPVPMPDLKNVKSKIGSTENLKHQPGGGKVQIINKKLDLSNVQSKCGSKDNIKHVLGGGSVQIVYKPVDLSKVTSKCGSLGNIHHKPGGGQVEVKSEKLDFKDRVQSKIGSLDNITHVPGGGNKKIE
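Recombinant human tau K18 fragment […] carrying P301L, 15 uM unlabeled plus 0.24 uM Alexa 594-labeled, was fibrillized with 20 uM heparin in 100 mM sodium acetate pH 7 for 6 hr at 37 C; 30 uM ThT fluorescence read after 1 hr.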
JMJD2E inh – blocks human JMJD2E demethylase activity. Potency, µM (highest dose often 57.1 µM), for inactives: at the highest dose activity change, negative = inhibition, hits mostly inhibitors. 230,000 compounds, 1.6% hits. AID 2147. B2RXH2. JMJD2E catalytic domain, FDH-coupled NADH fluorescence (FDH is formaldehyde dehydrogenase);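 note: 0% = wells with enzyme and -100% = buffer wells without enzyme; nearly all actives have a fitted effect of over 50% in size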
Target sequence (B2RXH2 1-337 limits assumed): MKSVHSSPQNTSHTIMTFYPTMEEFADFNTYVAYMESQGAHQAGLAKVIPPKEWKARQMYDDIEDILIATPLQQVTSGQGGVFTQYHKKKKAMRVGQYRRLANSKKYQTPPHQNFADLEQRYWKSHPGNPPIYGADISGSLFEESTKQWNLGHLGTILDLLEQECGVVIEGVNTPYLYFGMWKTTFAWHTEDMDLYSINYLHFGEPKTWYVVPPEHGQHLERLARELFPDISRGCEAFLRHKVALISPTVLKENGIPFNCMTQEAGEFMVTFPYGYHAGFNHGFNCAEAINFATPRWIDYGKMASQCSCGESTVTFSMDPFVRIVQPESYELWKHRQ
ALDH1A1 inh – ALDH1A1 (human) enzyme inhibition; Purified ALDH1A1, NADH fluorescence, propionaldehyde substrate; Potency, µM (top dose mostly 75.3 µM), for the others: at the highest dose activity, negative = inhibition, actives largely listed as inhibitors; 220,000 compounds, 7.3% hits; AID 1030;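 note: plate controls were no enzyme wells and a reference inhibitor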
Tau fluor cs – counter-screen for tau fibril formation inhibitors; tau K18 P301L Alexa594 fluorescence, heparin fibrillization; Potency, µM (titrated, usually from 57.7 µM), for the others: at the top dose activity change, negative = decrease; 280,000 compounds, 0.93% hits; AID 1463; active = well fitted curve in the direction sought with a large enough effect; inconclusive = small, poorly fitted or top-dose-only effect, or another doubt; inactive = no such curve, though single readings can be large; an effect the other way counts as inactive or inconclusive; note: nearly all actives have a fitted effect of over 55% in size
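Human tau K18 P301L (15 uM unlabeled, 0.24 uM Alexa 594-labeled) in 100 mM sodium acetate pH 7 with 20 uM heparin, 6 hr at 37 C. ThT 30 uM added, 1 hr ambient; Alexa 594 FP and total fluorescence read at 555/632 nm.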
HPGD inh – HPGD (human) dehydrogenase inhibition | P15428 | 150,000 compounds, 4.3% hits | Potency, µM, inactives show top-dose activity change, negative = inhibition, usual class: inhibitors | purified HPGD, NADH fluorescence kinetic, PGE2 substrate
Target sequence (P15428 whole entry, looked up): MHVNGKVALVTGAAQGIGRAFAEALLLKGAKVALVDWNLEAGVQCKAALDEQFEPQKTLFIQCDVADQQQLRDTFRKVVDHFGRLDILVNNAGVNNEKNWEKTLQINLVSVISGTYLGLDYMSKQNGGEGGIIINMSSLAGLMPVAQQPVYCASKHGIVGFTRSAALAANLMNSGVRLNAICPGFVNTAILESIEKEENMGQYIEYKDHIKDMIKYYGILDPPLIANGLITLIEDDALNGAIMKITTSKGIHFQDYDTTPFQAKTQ
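NADH formation kinetics: reaction with 30 uM PGE2 and 1 mM NAD+ (final), 20 nM enzyme, Tris-HCl pH 8 with Tween 20, after 15 min compound preincubation at room temperature. Fluorescence change, last versus first of five reads.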
Tau FP inhib – inhibitors of human tau fibril formation; K18 P301L tau heparin fibrillization, Alexa594 FP, 6 h; Potency, µM (series often up to 57.7 µM), for the others: at the highest dose activity, negative = inhibition, hits mostly inhibitors; AID 1468; 280,000 compounds, 0.39% hits; active = well fitted curve in the direction sought with a large enough effect; inconclusive = small, poorly fitted or top-dose-only effect, or another doubt; inactive = no such curve, though single readings can be large; an effect the other way counts as inactive or inconclusive; note: nearly all actives have a fitted effect of over 55% in size
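K18 P301L tau (15 uM unlabeled/0.24 uM Alexa 594-labeled, final) + compound + heparin 20 uM final; 100 mM NaOAc pH 7; 6 hr 37 C; ThT 30 uM final added, 1 hr RT; FP ex 555/em 632 nm.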
* hit, by the source's call; ? = inconclusive; · = not tested or not shown; ! = not active in a repeat; [ ] = remark or other dose. This is a sample that favours compounds with a hit; in the whole collection about 9.9% have one here. Unless noted, calls come from the whole dose curve; as a rule, active = well fitted inhibition curve with a large enough effect (not every such curve was filed as active); inconclusive = small, poorly fitted or top-dose-only effect, or another doubt; inactive = no such curve, though single readings can be large or run the other way. Unless noted, % is set by controls: 0 for no effect and ±100 for the full control effect; potency is the fitted concentration of half-maximal effect.

SMILES | Tau fibril ThT | JMJD2E inh | ALDH1A1 inh | Tau fluor cs | HPGD inh | Tau FP inhib
O=C(CNc1ccc(Cl)cc1)c1ccc(Br)cc1 | -15% | -1% | 10µM* | 2% | · | 8%
COc1ccc(/C(O)=C2\C(=O)C(=O)N(CCN(C)C)C2c2cc(OC)c(OC)c(OC)c2)c(C)c1 (stereo not given) | 0% | 7% | 28µM* | -5% | -21% | -5%
Cc1ccccc1Nc1c(N)c(=O)oc2ccccc12 | -16% | -13% | -4% | ? | 16µM* | ?
CCCCNC(=O)N1CCN(Cc2cccc(F)c2)CC1 | -7% | 8% | 9% | -8% | · | -7%
Cc1ccc(Cn2c(=O)c3cccnc3n(CC(=O)Nc3cccc(C(F)(F)F)c3)c2=O)cc1 | 13% | 2% | -4% | -10% | ? | 18µM*!
O=C(CSc1nc(-c2ccccc2)ns1)N1CCOCC1 | -6% | -1% | 13µM* | -15% | · | 0%
Cc1cccnc1Nc1nc(-c2ccc(O)cc2O)cs1 | 0% | 4% | ? | -1% | · | 9%
O=C1NC(=S)N/C1=C\c1ccccc1OCc1ccc(C(=O)O)cc1 | -8% | -17% | · | -4% | · | 1%
COc1ccc(NCc2nnc(SCC(=O)c3ccc(OC)cc3)o2)cc1 | ? | -7% | 16µM* | ? | -10% | -11%
CCOC(=O)OCC1C=C[C@H](c2cc(-c3ccccc3)ccc2O)C(c2ccc(C(C)=O)cc2)O1 (stereo not given in full) | 2%[11.5 µM] | · | 6%[13.5 µM] | ? | · | 4%[11.6 µM]
O=C(N/N=C/c1cc2c(cc1[N+](=O)[O-])OCO2)c1cccnc1 | · | -27% | · | · | · | ·
Cc1ccc(-c2nnc(SCC(=O)N3CCCc4ccccc43)o2)cc1 | -16% | · | · | -16% | · | -7%
O=C(COC(=O)c1ccc[nH]c1=O)NC1CCCCC1 | 0% | -18% | · | -3% | · | -4%
CN1C(=O)/C(=N\OC(=O)c2cccc3ccccc23)c2ccccc21 | ? | -15% | 14µM* | 8% | ? | ?
CCc1nnc(NC(=O)CSc2ccc(-c3ccccc3OC)nn2)s1 | ? | 2% | 3% | -1% | · | 5%
CCCCOc1ccc(-c2c(C(=O)Nc3ccccc3)c(C)[nH]c(=S)c2C#N)cc1 | -15% | 4% | 3.5µM* | -11% | · | 0%
CCCC=O | · | · | 3.5µM* | · | -11% | ·
O=C(N/N=C/c1ccc(N2CCCC2)c([N+](=O)[O-])c1)c1cccnc1 | 14µM* | 0% | 0.28µM* | -24% | · | 5%
COC(=O)c1nc2n(n1)C(c1cccc(Cl)c1)C1=C(CC(C)(C)CC1=O)N2 (stereo not given) | -15% | -6% | 6% | -10% | -30% | -4%
C/C(=N\NC(=O)CN1CCN(Cc2ccc(C)cc2)CC1)c1ccncc1 | -1% | 7% | 35% | 6% | -1% | 8%
COc1ccc(CNc2cc(C)ccc2C)c(OC)c1OC | ? | -2% | ? | -27% | -22% | 0%
Cc1ccc(-c2ccc(S(=O)(=O)NCc3ccco3)cc2)cc1 | -13% | -6% | 12% | -3% | · | 2%
Cc1ccc(N2CC(NC(=O)C3CCCCC3)CC2=O)cc1C (stereo not given) | 1% | · | · | -7% | · | 2%
COc1ccc(Br)cc1CNC(=O)CN1C(=O)CSc2ccc(S(=O)(=O)N3CCOCC3)cc21 | -3% | · | · | -17% | · | 11%
CCn1c(SCC(=O)N2CCc3ccccc32)nnc1-c1ccncc1 | -1% | -22% | -2% | 4% | -12% | 10%
SMILES | Tau fibril ThT | JMJD2E inh | ALDH1A1 inh | Tau fluor cs | HPGD inh | Tau FP inhib
Cc1noc(C)c1-c1ccc2ncnc(N(C)Cc3ccco3)c2c1 | -21% | -19% | 5% | -22% | 13µM* | -10%
O=C(COc1ccccc1Cl)OCc1cc(=O)n2nc(C3CC3)sc2n1 | 2% | · | · | 5% | · | 2%
CC(=C/c1ccco1)/C=N/N1CCN(c2ccccc2)CC1 | 14µM* | 1% | ? | -29% | -8% | 1%
C=CCNC(=O)CC(=O)N/N=C/c1cccs1 | 3% | -6% | -1% | 14% | · | 3%
COC(=O)Sc1nnc(-c2ccc(Br)cc2)o1 | -1% | ? | 8.9µM* | -1% | 22µM* | 2%
CCN1C(=O)C(CC(=O)Nc2ccc(OC)cc2)N(CCc2ccc(F)cc2)C1=S (stereo not given) | -6% | -16% | 14µM* | ? | · | ?
CCc1cccc(N(C(=O)c2csnn2)C(C(=O)NC(C)(C)C)c2ccncc2)c1 (stereo not given) | 4% | 3% | 2% | 3% | · | 1%
NS(=O)(=O)c1ccc(NS(=O)(=O)c2ccc(NC(=S)Nc3ccccc3)cc2)cc1 | -3% | -6% | ? | -3% | -12% | 3%
CCn1c2ccccc2c2nnc(SCC(=O)OCN3C(=O)c4ccccc4C3=O)nc21 | -4% | 6% | 2% | -2% | · | 0%
O=C(Cn1c(=O)n(-c2ccccc2)c(=O)c2c3c(sc21)CCC3)c1ccc(Br)cc1 | 7% | · | · | 2% | · | -7%
Cc1cc2nc3c(=O)[nH]c(=O)nc-3n(CC(O)C(O)C(O)CO)c2cc1C (stereo not given) | ? | ? | ? | -1% | -14% | 2%
NNC(=O)c1sccc1OCc1ccc(F)cc1 | 0% | 7% | 10µM* | 6% | · | 9%
O=C(Nc1ccc(Cl)cc1C(F)(F)F)c1ccccc1 | -8% | 1% | 1% | -17% | -9% | -8%
CCC(=O)Nc1ccc(C(=O)CSc2nnc(-c3ccc(O)cc3)n2CC2CCCO2)cc1 (stereo not given) | -12% | 1% | 25µM* | -19% | -7% | -14%
Cc1nnc2c3ccccc3nc(N3CCN(c4ccccc4)CC3)n12 | -20% | · | · | -8% | · | 9%
CCN(CC)S(=O)(=O)c1ccc(Cl)c(NC(=O)COC(=O)c2ccc(O)cc2)c1 | 3% | 6% | 16µM* | ? | · | -14%
O=C(Cn1c(=O)oc2cc(S(=O)(=O)N3CCCC3)ccc21)N1CCc2ccccc2C1 | -5% | -4% | 11µM* | -5% | -9% | 5%
CC1(C)OC(=O)C(=NNc2ccccc2)C(=O)O1 | -12% | -4% | 16µM* | -5% | -23% | 2%
O=C1Nc2ccccc2/C1=N\N1CCOCC1 | -10% | 2% | · | -3% | · | 9%
CCN(CC)C(=O)CSc1nc2cc3c(cc2c(=O)n1Cc1ccc(C(=O)NCCc2ccc(OC)c(OC)c2)cc1)OCO3 | 17% | · | · | 11% | · | -2%
